Reference: the supplement of paper PMC10338343
± gives the standard deviation.

Key:
[1] = tested on: MILI (PIWIL2) piRISC loaded with piRNA #1 (26 nt); assay: pre-steady-state target cleavage rate (min^-1); guide: piRNA #1 5'p-UGAGGUAGUAGGUUGUAUAGUAUCCA; higher = faster piRNA-guided slicing of the target; conditions: auxiliary factor: 500 nM mouse GTSF1
Procedure, shortened: (§1)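 Cleave-'n-Seq: 1 nM active affinity-purified piRISC with one synthetic guide and 0.1 nM transcribed, DNA-blocked target RNA library were mixed, with or without 500 nM GTSF1 partner protein, in HEPES–potassium acetate buffer at 33 °C for 0–8 or 0–960 min. Uncleaved targets were sequenced and normalised to depth and to weakly complementary targets, three trials were pooled, and k3 was capped at 0.0001 min^-1. The pre-steady-state cleavage rate was fitted […].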

[2] = tested on: EfPiwi piRISC loaded with piRNA #1 (26 nt); assay: pre-steady-state target cleavage rate (min^-1); auxiliary factor: 500 nM Ephydatia muelleri Gtsf1; guide: piRNA #1 5'p-UGAGGUAGUAGGUUGUAUAGUAUCCA; MIWI and MILI are mouse PIWI proteins and EfPiwi is from a freshwater sponge; tags in brackets are library labels; higher = faster piRNA-guided slicing of the target
Procedure, shortened: as §1

Sequence	pre-steady-state target cleavage rate [1]	pre-steady-state target cleavage rate [2]
GGAGACGAUACAUACAACCUACUACCUCA	0.158 ± 0.019	0.00551 ± 0.0028
GGAGAGGAUUGUAUACAACCUACUACCUCA	0.103 ± 0.0085	0.00676 ± 0.0048
GGAGAGGAUACUUUACAACCUACUACCUCA	0.172 ± 0.011	0.00667 ± 0.0036
GGAGACCAUACUAUUACAACCUACUACCUCA	0.161 ± 0.013	0.0115 ± 0.0046
GGAGACCUUACUAUACGACCUACUACCUCA	0.0683 ± 0.0088	0.016 ± 0.0076
GGAGACCAGUACUAUACAACCUACUACCUCA	0.177 ± 0.021	0.0152 ± 0.0063
GGAGACCUAACUAUACAACCUACAACCUGA	0.00865 ± 0.0074	0.00402 ± 0.0029
GGAGUGGAUACUGUACAACCUACUACCUCA	0.178 ± 0.0077	0.109 ± 0.039
GGAGUGGAUACUAUAAAACCUACUACCUCA	0.161 ± 0.0081	0.00522 ± 0.0025
GGAGACCUUACUAUACAACCUACUACCUACA	0.109 ± 0.017	0.00473 ± 0.0031
GGAGAGGAUACUAUACAACCUGACUACCUCA	0.00367 ± 0.0024	0.00442 ± 0.0022
GGAGACCAUACUAUACAACGUACUACCUCA	0.0191 ± 0.0046	0.00482 ± 0.0015
GGAGACGAUACUAUACAACCUUCUACCUCA	0.0098 ± 0.0026	0.00729 ± 0.0029
GGAGACGAUAGAUUACAACCUACUACCUCA	0.0557 ± 0.011	0.00662 ± 0.0047
GGAGACGAAUGUAUACAACCUACUACCUCA	0.124 ± 0.011	0.00736 ± 0.0043
GGAGACGAUACUUUACAACCUAGUACCUCA	0.0601 ± 0.017	0.00252 ± 0.0017
GGAGAGGAGUACUAUACAACCUACUACCUCA	0.0702 ± 0.0063	0.00348 ± 0.003
GGAGAGGAAUCUAUACAACCUACUACCUCA	0.199 ± 0.015	0.00943 ± 0.0056
GGAGACCAUACUAUAUAACCUACUACCUCA	0.155 ± 0.016	0.00757 ± 0.0042
GGAGACGAUACUAUACAUCCUACUACCACA	0.334 ± 0.021	0.0049 ± 0.0017
GGAGUGGAUACUAUUCAACCUACUACCACA	0.093 ± 0.0098	0.00327 ± 0.0022
GGAGUGGAUACUAUAGAACCUACUACCUCA	0.178 ± 0.0098	0.00377 ± 0.0019
GGAGACGAUACUAUAAAACCUACUACCUCA	0.184 ± 0.013	0.00426 ± 0.0022
GGAGACCUAACUAUACAACCUACUACUCUCA	0.208 ± 0.028	0.00491 ± 0.0044
GGAGACCUUACUAUACAACGUACUACCUGA	0.0102 ± 0.0027	0.00475 ± 0.0042

Sequence	pre-steady-state target cleavage rate [1]	pre-steady-state target cleavage rate [2]
GGAGUGGAAACUAUACAAGCUACUACCUCA	0.257 ± 0.021	0.00579 ± 0.0027
GGAGACCUAUGUAUUCAACCUACUACCACA	0.0995 ± 0.016	< 0.0001
GGAGAGGAUACAAUACAACCUUCUACCUCA	0.0148 ± 0.003	0.00307 ± 0.0023
GGAGAGGAUACUAUACAACUACUACCUCA	0.0329 ± 0.0041	0.00869 ± 0.0042
GGAGACGAAAGUAUACAACCUACUACCUCA	0.108 ± 0.01	0.0104 ± 0.0056
GGAGACCAUACAUAUACAACCUACUACCUCA	0.101 ± 0.013	0.0645 ± 0.025
GGAGACCUUACUACACAACCUACUACCUCA	0.126 ± 0.017	0.00432 ± 0.0039
GGAGACGAUACUAUACAACCUACUACACUCA	0.202 ± 0.03	0.00494 ± 0.0019
GGAGAGGAUAGUAUACAACCUUCUACCUCA	0.00649 ± 0.004	0.00304 ± 0.0024
GGAGACCUUACUAUACAUCCUACUACCACA	0.246 ± 0.02	0.0038 ± 0.0032
GGAGACCAUAGUUUACAACCUACUACCUCA	0.0547 ± 0.0081	0.0227 ± 0.0096
GGAGUGGAUACUAUCAACCUACUACCUCA	0.186 ± 0.0098	0.0872 ± 0.035
GGAGACGUUACUAUACAACCUACUACGUCA	0.0772 ± 0.016	0.00396 ± 0.0018
GGAGACCAAACUAUACAACCUACUACCUGA	0.133 ± 0.045	0.00429 ± 0.0028
GGAGACCAUACAUACAACCUACUACCUCA	0.119 ± 0.023	0.0126 ± 0.0066
GGAGUGGAUAUAUACAACCUACUACCUCA	0.152 ± 0.01	0.0139 ± 0.0066
GGAGACCUAACUAUACAACCUACUACCCA	0.0749 ± 0.027	0.00326 ± 0.0026
GGAGAGGAUACAAUACAACCUACUAGCUCA	0.068 ± 0.011	0.00253 ± 0.0018
GGAGAGGAUACUAUACAACCUACAUCCUCA	0.00373 ± 0.0031	0.00358 ± 0.0016
GGAGAGGAAACUAUACAACCUACUAGCUCA	0.0535 ± 0.019	0.00276 ± 0.0019
GGAGUGGAUACUAUUCAACGUACUACCUCA	0.0305 ± 0.004	0.00373 ± 0.0014
GGAGACCUAACUAUACAACCUACUACGUCA	0.0415 ± 0.014	0.00274 ± 0.0023
GGAGACCUAACUAUACAACCUACUACCUCG [g2:g21:cont:t1G]	0.189 ± 0.035	0.0178 ± 0.0076
GGAGAGGAUACUAUACAAGCUACUUCCUCA	0.0737 ± 0.013	0.00375 ± 0.0015
GGAGACCUUACAUACAACCUACUACCUCA	0.0259 ± 0.0067	0.00863 ± 0.0045
